Measured values from PubChem BioAssay (NCI).
Compounds without any hit were thinned out: in the full panel of roughly 83,000, 20% have a hit.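 Cells were grown in 96-well plates and exposed to the test compound at a single concentration for 48 hours; results are reported as percent growth, with values below 10 considered active.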 Activity calls are given as the source filed them.

How the values were obtained:
Test in all cases: NCI-60 one-dose screen, 48 h (100 = growth as untreated, 0 = no growth, -100 = all killed)
[1] = tested on: SR leukemia; settings: 10 µM unless noted
[2] = tested on: RPMI-8226 leukemia; settings: 10 µM
[3] = tested on: OVCAR-8 ovarian; settings: 10 µM unless noted
[4] = tested on: OVCAR-5 ovarian; settings: 10 µM unless noted
[5] = tested on: OVCAR-4 ovarian; settings: 10 µM unless noted
[6] = tested on: SK-OV-3 ovarian; settings: 10 µM
[7] = tested on: IGROV1 ovarian; settings: 10 µM unless noted
[8] = tested on: OVCAR-3 ovarian; settings: 10 µM unless noted
[9] = tested on: HS 578T breast; settings: 10 µM unless noted
[10] = tested on: T-47D breast; settings: 10 µM
[11] = tested on: BT-549 breast; settings: 10 µM unless noted
[12] = tested on: MDA-MB-435 melanoma; settings: 10 µM unless noted
[13] = tested on: SW-620 colon; settings: 10 µM unless noted
[14] = tested on: MCF7 breast; settings: 10 µM unless noted
[15] = tested on: HCT-116 colon; settings: 10 µM unless noted
[16] = tested on: HCC-2998 colon; settings: 10 µM unless noted
[17] = tested on: KM12 colon; settings: 10 µM unless noted
[18] = tested on: NCI/ADR-RES ovarian; settings: 10 µM unless noted

Measured: growth

Cc1nc2cc(Nc3nc(Nc4ccc(F)cc4)nc(-c4ccc(Cl)cc4)n3)ccc2n1Cc1ccccc1
inactive: [3] 62.8% | [4] 92.3% | [5] 58.6% | [6] 92.9% | [7] 48.7% | [8] 57.3% | [9] 75.4% | [10] 30.7% | [11] 101% | [12] 66.2% | [13] 68.1% | [14] 42.4% | [15] 50.3% | [16] 81.6% | [17] 37.2%
active: [1] -19.4% | [2] 0.193%

CCCN(CCC)c1ccc(/C=C/c2ccc3cc(OCC)ccc3n2)cc1
active: [1] -8.74%
inactive: [2] 35.6% | [3] 94.6% | [4] 110% | [5] 80.8% | [6] 104% | [7] 99.6% | [8] 132% | [9] 66.5% | [10] 59.1% | [11] 119% | [12] 95% | [13] 89.6% | [14] 84.9% | [15] 70.4% | [16] 94.4% | [17] 128%

COC(=O)c1ccc(C(=O)Nc2ccccc2N)cc1
inactive: [1] 67.1% | [2] 12.6% | [3] 56.9% | [4] 53.4% | [5] 96.2% | [6] 92.6% | [7] 74.7% | [8] 87.5% | [9] 75% | [18] 53.1% | [11] 60% | [13] 72.3% | [14] 69.2% | [15] 75.4% | [16] 85.8% | [17] 86.3%

O=C1CC2c3cc(-c4cc5ccccc5o4)ccc3CCN2C(=O)N1c1ccccc1 (stereo not given)
inactive: [1] 57.6% | [2] 68.1% | [3] 88.4% | [4] 97.9% | [5] 84.7% | [6] 80% | [7] 84.6% | [8] 99.3% | [9] 107% | [10] 57.4% | [11] 92.2% | [12] 89.3% | [13] 111% | [14] 88.6% | [15] 75.3% | [16] 110% | [17] 101%

COc1ccc(CSc2nc3cc(OC)c(OC)cc3c(=O)n2-c2ccc(Cl)cc2)cc1
inactive: [1] 102% | [2] 90.8% | [3] 98.7% | [4] 94.2% | [5] 103% | [6] 105% | [7] 104% | [8] 103% | [9] 97.1% | [10] 95.4% | [11] 100% | [12] 98% | [13] 99.2% | [14] 101% | [15] 98.4% | [16] 108% | [17] 102%

COc1ccc(S(=O)(=O)c2ccc(C(N)=O)cc2)cc1NC(=O)c1[nH]c(C)c2c1CCCCC2=O
active: [9] -2.07%
inactive: [1] 50% | [2] 46.9% | [3] 74.5% | [4] 68.7% | [5] 51.1% | [7] 64.9% | [8] 48% | [18] 105% | [10] 34.4% | [11] 58.6% | [12] 28.6% | [13] 68.4% | [14] 23.1% | [15] 60% | [16] 66% | [17] 65.4%

Cn1c2ccc(Cl)cc2c2nn(C(=O)c3ccccc3)c(=O)nc21
inactive: [1] 93% | [2] 106% | [3] 101% | [4] 99.5% | [5] 114% | [6] 114% | [7] 110% | [8] 111% | [9] 104% | [18] 106% | [11] 122% | [13] 99.3% | [14] 94.7% | [15] 104% | [16] 111% | [17] 106%

CNc1ccc(Br)cc1-c1n[nH]c(=O)[nH]c1=O
inactive: [1] 103% | [2] 104% | [3] 100% | [4] 98.3% | [5] 90.9% | [6] 102% | [7] 106% | [8] 116% | [9] 84.1% | [10] 109% | [11] 99.9% | [12] 98.8% | [13] 92.9% | [14] 90.2% | [15] 98.2% | [16] 107% | [17] 111%

Oc1ccc2ccccc2c1C1NN=C(c2ccccc2)S1 (stereo not given)
active: [1] 2.39%
inactive: [2] 19.6% | [3] 15.6% | [4] 43.2% | [5] 22.3% | [6] 15.4% | [8] 35.1% | [9] 57.7% | [18] 19.5% | [10] 20.7% | [11] 19.5% | [13] 40.4% | [14] 17.2% | [15] 16% | [17] 23.3%

Clc1ccc(Nc2ccnc(N3CCN(c4ccnc5cc(Cl)ccc45)CC3)n2)cc1
inactive: [1] 37.2% | [2] 34.5% | [3] 61.4% | [4] 70.6% | [5] 41.9% | [6] 62.5% | [8] 35.5% | [9] 49.1% | [10] 15.2% | [11] 52.2% | [12] 13.3% | [13] 48.5% | [14] 17.5% | [15] 13.5% | [16] 64.7% | [17] 36.8%
active: [7] -4.05%

Clc1ccc(Nc2nc(Nc3ccccc3)nc(Nc3ccc(-c4cc(-c5ccc(Cl)cc5)on4)cc3)n2)cc1
inactive: [1] 51.5% | [2] 50.8% | [3] 39.4% | [4] 87.2% | [5] 64.6% | [6] 91.2% | [7] 34.7% | [8] 71.6% | [9] 11.7% | [10] 71.7% | [11] 59.1% | [12] 11.1% | [13] 38.7% | [14] 50% | [15] 27.4% | [16] 56.4% | [17] 56.9%

Cc1nn2c(-c3nc4ccc(Cl)cc4[nH]3)c(-c3ccc(F)cc3)nc2s1
inactive: [1] 72% | [2] 77.6% | [3] 87.7% | [4] 98.5% | [5] 115% | [6] 107% | [8] 110% | [18] 96.4% | [10] 91.2% | [11] 102% | [13] 91.2% | [14] 81.2% | [15] 86.3% | [16] 99.2% | [17] 89.4%

CCOC(=O)c1cc2c(n(C)c1=O)-c1cnn(-c3ccc(OC)cc3)c1CC2
inactive: [1] 87.2% | [2] 89.1% | [3] 93.8% | [4] 95.2% | [5] 106% | [6] 108% | [7] 115% | [8] 107% | [9] 119% | [10] 82.8% | [11] 101% | [12] 92.6% | [13] 119% | [14] 97.2% | [15] 108% | [16] 120% | [17] 112%

O=C1C(Cl)=C(NCCCN2CCOCC2)C(=O)c2ccccc21
inactive: [1] 39.2% | [2] 78.3% | [3] 96.1% | [4] 111% | [5] 77.1% | [6] 102% | [7] 56.4% | [8] 96.4% | [9] 99.7% | [10] 102% | [11] 97.2% | [12] 63.9% | [13] 79.2% | [14] 74.6% | [15] 97.5% | [16] 91.3% | [17] 91.4%

NC(=O)c1cc(I)ccc1NC(=O)COc1ccccc1
inactive: [1] 20.2% | [3] 15.9% | [4] 39.1% | [5] 78.9% | [7] 44.2% | [8] 12% | [9] 36.6% | [11] 69.3% | [13] 23.5% | [14] 17.7% | [15] 19% | [16] 13.9% | [17] 19.9%
active: [2] 9.76% | [6] -2.65% | [18] 4.28% | [12] -56%

CN1CCN(C)c2cncc(Br)c2C1=O
active: [12] -81.7%
inactive: [1] 84.1% | [2] 93.8% | [3] 102% | [4] 104% | [5] 115% | [6] 101% | [7] 108% | [8] 109% | [10] 101% | [13] 102% | [14] 105% | [16] 98% | [17] 105%

CC[Si](CC)(CC)OC1[C@@H](O[Si](CC)(CC)CC)[C@@H](CNC(=O)NC)O[C@H]1n1cnc2c(NC(=O)Nc3ccccc3)ncnc21 (stereo not given in full)
active: [2] 3.35%
inactive: [1] 14.8% | [3] 92.7% | [4] 93.6% | [5] 94.4% | [6] 98.2% | [7] 73.6% | [8] 66.6% | [9] 69.9% | [10] 89.8% | [11] 104% | [12] 65.5% | [13] 71.6% | [14] 61.6% | [15] 51.9% | [16] 96.5% | [17] 60.8%
